Reference: PubChem BioAssay (NCI)
This is part of a sample that, as a whole, favours compounds with a hit. Of some 83,000 tested, about 20% had one in any assay.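 Each cell line was grown in a 96-well plate and treated with one concentration of compound for 48 hours. Values below 10 were considered active.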 Unmarked numbers belong to inactive results. The source made the active and inactive calls.

Key:
Assay in all cases: NCI-60 one-dose screen, 48 h (100 = growth as untreated, 0 = no growth, -100 = all killed)
Settings in all cases: 10 µM unless noted
[1] = system: SK-MEL-2 melanoma
[2] = system: EKVX NSCLC
[3] = system: SN12C renal
[4] = system: UO-31 renal
[5] = system: TK-10 renal
[6] = system: ACHN renal
[7] = system: CAKI-1 renal
[8] = system: A498 renal
[9] = system: CCRF-CEM leukemia
[10] = system: MOLT-4 leukemia
[11] = system: SR leukemia
[12] = system: RPMI-8226 leukemia
[13] = system: OVCAR-8 ovarian
[14] = system: OVCAR-5 ovarian
[15] = system: OVCAR-4 ovarian
[16] = system: SK-OV-3 ovarian
[17] = system: IGROV1 ovarian
[18] = system: OVCAR-3 ovarian
[19] = system: HS 578T breast
[20] = system: NCI/ADR-RES ovarian

Compound | growth [1] | growth [2] | growth [3] | growth [4] | growth [5] | growth [6] | growth [7] | growth [8] | growth [9] | growth [10] | growth [11] | growth [12] | growth [13] | growth [14] | growth [15] | growth [16] | growth [17] | growth [18] | growth [19] | growth [20]
CC(Nc1ncnc2ccc(-c3cnc4cnccn34)cc12)c1ccccc1 (stereo not given) | 64% | 30.4% | 51.9% | 15.7% | 20.9% | 22.8% | 27.6% | 65.3% | 61.1% | 37.5% | 38.9% | 46.6% | 59.7% | 68.2% | 41.4% | 60.6% | 5.93% (active) | 67.5% | 63.1% | 52.6%
Cc1ccc(C)c(NC2=C(Cl)C(=O)c3nc(C)ccc3C2=O)c1 | -36.2% (active) | 1.21% (active) | -81.7% (active) | -81.4% (active) | 147% | -96.3% (active) | 57% | 83.8% | 0.186% (active) | -11% (active) | 1.99% (active) | -41.9% (active) | 9.92% (active) | -71.8% (active) | -96% (active) | 93% | -66.8% (active) | -97.4% (active) | -24.8% (active) | -6.86% (active)
Cc1ccc(S(=O)(=O)NCCCNc2nc(Nc3ccc(N4CCN(C)CC4)cc3)nc3ccsc23)cc1 | 92.9% | 78.8% | 58.3% | 50.7% | 124% | 11.7% | 14.5% | 56.2% | 18.1% | 9.91% (active) | 4.16% (active) | 6.57% (active) | 40% | 73.9% | 23.7% | 117% | 57.1% | 14.6% | 44% | 70.4%
NC1C2CCC1CN(c1cnc(C(=O)Nc3cc(F)cc4cccnc34)cn1)C2 (stereo not given) | 101% | 71.2% | 56.1% | 34.9% | 91.2% | 28.3% | 38.5% | 72.8% | 25% | 16.3% | 5.29% (active) | 57% | 86% | 66.7% | 18.5% | 97.1% | 16.3% | 46.3% | 68.8% | 79.4%
CCCCCN1C(=O)/C(=c2\sc3n(c2=O)C2C(NN=3)N(CC)C(=O)N2CC)c2cccc(C)c21 (stereo not given) | 97.1% | 56.2% | 74.3% | 62.7% | 96.5% | 43.9% | 41.3% | 12% | 30.6% | 53.1% | 13.6% | 39.1% | 73.3% | 72.4% | 52.1% | 89.3% | 44.8% | 32.9% | 34.3% | 30.7%
CCOP(=O)(OCC)OC[C@]12CC[C@@H](C)[C@H](C)C1C1=CC[C@@H]3[C@@]4(C)CCCNC(C)(C)[C@@H]4CC[C@@]3(C)[C@]1(C)CC2 (stereo not given in full) | 109% | 36.8% | 40.1% | 21.1% | 61.2% | 34.4% | 13% | 66.3% | -33.3% (active) | -69.1% (active) | -57.7% (active) | -48.9% (active) | 61.2% | 70% | 34.4% | 72.7% | 0.926% (active) | 38.4% | 47.8% | 20.6%
CC1CCN(CC(=O)Nn2c(COc3ccccc3)nc3ccccc3c2=O)CC1 | 87.2% | 86.1% | 96.3% | 70.7% | 125% | 102% | 71.2% | 81.8% | 89.4% | 88.1% | 30.5% | 76.8% | 98.5% | 101% | 94.9% | 77% | 73.1% | 94.8% | 86.1% | 71.6%
COc1ccc2[nH]cc(-c3nc(N)nnc3-c3cn(C)c4ccc(Br)cc34)c2c1 | 9.85% (active) | 38.1% | 42.6% | 40.7% | 54.3% | 40.5% | 29.1% | -1.71% (active) | 2.97% (active) | 10.7% | 9.35% (active) | 6.31% (active) | 42.8% | 56.5% | 63.6% | 44% | 38.9% | -8.84% (active) | 16.9% | 64.3%
O=S(=O)(NCCCNc1nccc(-c2[nH]c(-c3ccccc3)nc2-c2ccc(F)c(O)c2)n1)c1ccc(C(F)(F)F)cc1 | 18.8% | 69.7% | 67.7% | 91.4% | 95.7% | 58.7% | 40.5% | 28.3% | 4.62% (active) | 17.2% | 1.01% (active) | 16.2% | 69.7% | 136% | 67.8% | 78.4% | 63.1% | 33.6% | 48.9% | 89%
CCOC(=O)c1c(NC(=O)c2ccc(C(F)(F)F)cc2)sc2c3c(ccc12)OCN(C)C3 | 72.8% | 79.5% | 48.1% | 70.9% | -15.7% (active) | -14.5% (active) | -23.9% (active) | 89.1% | 2.17% (active) | -8.7% (active) | -29.8% (active) | -36.9% (active) | -48% (active) | 54.2% | 82.4% | 93.5% | 41.9% | 2.17% (active) | 78.7% | 51.9%
Cc1csc(/N=C(N)/N=C(\N)c2cccnc2)n1 | 68.2% | 82.8% | 80.1% | 77.7% | 116% | 78.4% | 60.1% | 59.6% | 79.2% | 83% | 45.7% | 86.1% | 89.7% | 92.5% | 98.9% | 77.8% | 67.9% | 66.7% | 78.8% | 48.4%
COc1ccc(C(C)=C(c2ccc(OCCN3CCCCCC3)cc2)c2ccc(OCCN3CCCCCC3)cc2)cc1 | -65.2% (active) | 1.68% (active) | 0.944% (active) | -79.3% (active) | 27.1% | -57.8% (active) | -45.9% (active) | 27.9% | 0.672% (active) | -5.35% (active) | -12.1% (active) | -44.9% (active) | 0.8% (active) | 22.9% | -66.7% (active) | 72.9% | -67.9% (active) | -47.2% (active) | -52.1% (active) | -60% (active)
O=C(/C=C/c1ccccc1)c1cccc(O)c1 | 108% | 98.6% | 98.8% | 76.2% | 108% | 106% | 91.5% | 105% | 77.8% | 85.2% | 67.5% | -17.9% (active) | 92.3% | 101% | 105% | 107% | 97.8% | 106% | 114% | 107%
CCCCCC[n+]1ccc(SCC(=O)n2ccc3ccccc32)c2ccccc21 | 94.3% | 83.8% | 88.8% | 68.6% | 108% | 87.2% | 78.4% | 115% | 77.3% | 79.4% | 56.6% | 49.6% | 92.1% | 98.4% | 58.6% | 89.9% | 74.1% | 84.7% | 97.6% | 103%
Cc1ccc2c(n1)C(=O)C(Cl)=C(Nc1cccc(C(F)(F)F)c1)C2=O | 99.7% | 58.1% | 85.8% | -67.7% (active) | 127% | -96.2% (active) | 81.8% | 86% | 4.32% (active) | 6.52% (active) | 9.01% (active) | -17.6% (active) | 76% | 119% | -97.8% (active) | 89.8% | -57.4% (active) | -86.3% (active) | 116% | 93.3%
COc1ccc(CC(C)=C(c2ccc(OCCN3CCCC3)cc2)c2ccc(OCCN3CCCC3)cc2)cc1 | -91.8% (active) | -90.8% (active) | -82.9% (active) | -94.9% (active) | -94.4% (active) | -96% (active) | -89.1% (active) | -87.5% (active) | -40.8% (active) | -60.3% (active) | -34% (active) | -21.7% (active) | -81.6% (active) | -91.1% (active) | -86.9% (active) | -88% (active) | -76.5% (active) | -81% (active) | -47.3% (active) | -80.5% (active)
